This note sets out measurements from PubChem BioAssay (EPA / NIEHS).

Active and inactive are the calls of the source. Rule for the calls: active = hit-call score of the fitted dose curve at least 0.9, where 1 is the maximum; inactive = score below 0.9.

Read-out in the test: Glutamate-cysteine ligase regulatory (GCLM), GCLM (gene 2730)
The experiment in a line: LTEA_HepaRG_GCLM: Life Technologies and Expression Analysis (LTEA) Assay for Glutamate-cysteine ligase regulatory (GCLM) using HepaRG (AID 2283500). The conditions noted are these: mRNA level, 48 h; actives raise or lower the signal. How it is done: LTEA_HepaRG is a cell based, multiplexed-readout assay that uses HepaRG, a human liver cell line, with measurements taken at 48 hours after chemical dosing on a 96-well plate.LTEA_HepaRG_GCLM is one of 102 assay component(s) measured in the LTEA HepaRG cell culture assay. It is a marker of Cell proliferation, survival, death.Data from the assay component LTEA_HepaRG_GCLM was analyzed into 1 endpoint. This assay endpoint, LTEA_HepaRG_GCLM, was analyzed with bidirectional fitting relative to DMSO as the negative control and baseline of activity. Using a type of inducible reporter, measures of mRNA induction for gain or loss-of-signal activity can be used to understand regulation of transcription factor activity. To generalize the intended target to other relatable targets, this assay endpoint is annotated to the ligase intended target family, where the subfamily is C-N ligase.
A total of 1060 chemcials from the ToxCast library were tested in eight-point concentration-response experiments. Cell culture and cytotoxicity assays were conducted at Thermo Fisher Scientific's Custom Services facility (Madison, WI). A single lot of human HepaRG cells (Thermo Fisher Scientific, Frederick, MD) was used for the cell culture experiments. 96-well format collagen type I coated plates of human HepaRG cells were prepared using established methods. Briefly, cryopreserved HepaRG cells were thawed, plated at a density of approximately 100,000 cells/well in HepaRG Thaw, Plate, and General Purpose media (HPRG770, Thermo Fisher Scientific), and incubated for 48 hours. 0.5% DMSO was selected as vehicle control to balance the requisite need of DMSO in HepaRG cultures to maintain differentiation (for example, baseline metabolism, proportions of hepatocytes vs. cholangiocytes), while enabling further hepatic receptor pathway activation (for example, PXR and CAR) in response to chemical exposure. 48 hours after plating, the culture medium was replaced with HepaRG Serum-Free Incudtion Media. Cells were exposed to each test chemical in duplicate and maintained in CO2 incubators for another 48 hours. Chemical plates were thawed to room temperature and 200x concentrations of treatment groups were prepared. 8-point conentration-reponse curves were made with the highest exposure at 100 uM, followed by half-log dilutions, all in 0.5% DMSO. Each test plate contained variouse controls, induction positive controls (1mM phenobarbital), cytotoxicity positive controls ([…] aflatoxin B1), vehicle controls (0.5% DMSO), and total lysis controls (0.5% DMSO). Cell morphology images were taken using an Essen IncuCyte FLR automated microscope, with six 96-well plates imaged in about 24 minutes. Images were captured and exported and JPEG files. Spent culture media was transfered to black-well plates for the LDH assay, and remaining media was sorted at -80 C for later use. Cells were treated with RLT buffer and frozen until shipped for gene expression analysis. Total RNA was isolated from the cell suspension in 75 uL of Buffer RLT (Qiagen, Germantown, MD 20874) by Quintiles/Expression Analysis (Durham, NC) using a custom isolation procedure. Total RNA from each plate well was transferred to a preamplification plate. Fluidigm's 96.96 Dynamic ArrayTM (Fluidigm, Amsterdam, the Netherlands) technology was used for gene expression analyses by quantitative reverse transcription polymerase chain reaction (qRT-PCR, performed by Quintiles/Expression Analysis, Durham, NC)89. Standard TaqManTM Assays (Applied Biosystems/ThermoFisher Scientific, Foster City, CA) were used to assess the expression of 93 genes selected based on their selectivity and sensitivity to important hepatic receptors known to be modulated by environmental chemicals; importance in human hepatocyte functionality; and hepatotoxicity. […]
For the compound `c1ccc2c(c1)oc1ccccc12`, the outcome was inactive. `Cc1ccc(N)c(N)c1`: the result was inactive. On to `Cc1ccc([N+](=O)[O-])cc1`, for which the result was inactive. As usually defined, the AC50 is the concentration giving half of the maximal activity seen. With `C[C@]12C=CC3=C4CCC(=O)C=C4CC[C@H]3[C@@H]1CC[C@@H]2O`, the AC50 is 79 µM (active). In the case of `CCC[CH2][Sn]([Cl])([CH2]CCC)[CH2]CCC`, the compound was classed as inactive. As for `CCOC(=O)[C@]1(c2ccccc2)Oc2ccccc2[C@@H]1N`, the half-maximal activity concentration (AC50) was 76.9 µM (active). Take `CC(C)N(Cc1ccccc1)C(=O)C(C)(C)C`: the compound was classed as inactive. For `CCNS(=O)(=O)C(F)(F)C(F)(F)C(F)(F)C(F)(F)C(F)(F)C(F)(F)C(F)(F)C(F)(F)F`, the compound was classed as inactive. As to `Clc1ccc(C(c2ccc(Cl)cc2)C(Cl)(Cl)Cl)cc1`, the compound was called inactive. Still for that read-out and setting: the result for `CC(O)CCO` (stereo not given) reads “inactive”; that for `O=C(O)C1C2CCC(O2)C1C(=O)O` (stereo not given), “inactive”; that for `O=[N+]([O-])C(Br)(CO)CO`, “inactive”. Turning to `Nc1ccc(Cl)cc1N`, the compound was classed as inactive. In the case of `O=C(N[C@H](c1ccccc1)[C@@H]1CN2CCC1CC2)c1c(Cl)ccc(C(F)(F)F)c1Cl`, the compound was classed as inactive. On the same count and under the same terms, the result for `CNC(=O)Oc1cccc2c1OC(C)(C)C2` reads “inactive”; that for `CCN(CC)CCO`, “inactive”. `OCCCBr`: the call was inactive.

`CCOc1cccc(C2(N3CCN(c4ccccc4)CC3)CCC(C)CC2)c1` (stereo not given): the outcome was inactive. For the compound `Brc1ccc(Oc2ccccc2)cc1`, the result was inactive.

`Nc1ccc([N+](=O)[O-])cc1`: the outcome was inactive.

Regarding `CCC(C)c1ccc(O)cc1` (stereo not given), the compound was classed as inactive. `CCCCCCCCOC(=O)c1ccc(C(=O)OCCCCCCCC)c(C(=O)OCCCCCCCC)c1`: the outcome was inactive. As for `C1=Cc2cccc3cccc1c23`, the outcome was inactive. Take `CCC12COCN1COC2`: the compound was called inactive.

Regarding `CCCCCOC(=O)c1ccccc1C(=O)OCCCCC`, the result was inactive. The same measure, in the same setting: then `[O-][Cl+]O`, with “inactive”; and `Cc1cccc(N)c1N`, with “inactive”.

`[As]#[In]`: the compound was classed as inactive. Still for that read-out and setting: the result for `O=Cc1ccco1` reads “inactive”; that for `CCCCCCCCn1sccc1=O`, “inactive”. The same measure, in the same setting: then `CCCCCCCCCCCCCN1CC(C)OC(C)C1` (stereo not given), with “inactive”; and `C[N+](C)(C)CC1CO1` (stereo not given), with “inactive”.

Regarding `CN(C)[C@@H]1C(=O)C(C(N)=O)=C(O)[C@@]2(O)C(=O)C3=C(O)c4c(O)cccc4[C@@](C)(O)[C@H]3C[C@@H]12`, the outcome was inactive.

Regarding `CN(C)c1ccc(C(=O)c2ccc(N(C)C)cc2)cc1`, the call was inactive. For the compound `ClC1=C(Cl)[C@]2(Cl)[C@H]3[C@H]([C@@H]4C=C[C@H]3C4)[C@@]1(Cl)C2(Cl)Cl`, the concentration at half-maximal activity (AC50) was 12.7 µM (active). As to `N#CC(Br)(Br)C(N)=O`, the result was inactive. On to `O=C(Nc1ccccc1)c1ccccc1I`, for which the half-maximal activity concentration (AC50) is 50 µM (active). In the case of `Clc1ccc(C(c2ccc(Cl)cc2)C(Cl)Cl)cc1`, the compound was classed as inactive. Regarding `Clc1ccc(Cl)c(Cl)c1`, the call was inactive.

`Nc1ccc(N=Nc2ccccc2)cc1`: the call was inactive.
